From article PMC11062922 (Nature Chemical Biology, 2023)
Like-named read-outs stand apart in the source and are kept apart here.

Columns and labels:
GSK3A = tested on: GSK3A; parameters: species or system human, MV4-11 + K-562 + COLO205 + SK-N-BE2 + OVCAR-8; settings: read-out: apparent Kd, n = 1
GSK3B = tested on: GSK3B; parameters: species or system human, MV4-11 + K-562 + COLO205 + SK-N-BE2 + OVCAR-8; settings: read-out: apparent Kd, n = 1
PAK4 = tested on: PAK4; parameters: species or system human, MV4-11 + K-562 + COLO205 + SK-N-BE2 + OVCAR-8; settings: read-out: apparent Kd, n = 1
PKN3 [1] = tested on: PKN3; parameters: species or system human, MV4-11 + K-562 + COLO205 + SK-N-BE2 + OVCAR-8; settings: read-out: apparent Kd, n = 1;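 for IC50: NanoBRET target engagement in HEK293T cells transiently expressing full-length PKN3 with C-terminal NanoLuc, displacement of fluorescent tracer K5 (500 nM), BRET read after 2 h equilibration at 37 °C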
PKN3 [2] = settings: hek293t cells
CSNK2A1;CSNK2A3 = tested on: CSNK2A1;CSNK2A3; parameters: species or system human, MV4-11 + K-562 + COLO205 + SK-N-BE2 + OVCAR-8; settings: read-out: apparent Kd; compound concentrations: 100 nM and 1000 nM (sheet 'Samples'), CATDS: 0.36155727747203598; n = 1
CSNK2A2 = tested on: CSNK2A2; parameters: species or system human, MV4-11 + K-562 + COLO205 + SK-N-BE2 + OVCAR-8; settings: read-out: apparent Kd; compound concentrations: 100 nM and 1000 nM (sheet 'Samples'), CATDS: 0.44448936869789302; n = 1
AAK1 = tested on: AAK1; parameters: species or system human, MV4-11 + K-562 + COLO205 + SK-N-BE2 + OVCAR-8; settings: read-out: apparent Kd; compound concentrations: 100 nM and 1000 nM (sheet 'Samples'), CATDS: 1; n = 1
GAK = tested on: GAK; parameters: species or system human, MV4-11 + K-562 + COLO205 + SK-N-BE2 + OVCAR-8; settings: read-out: apparent Kd; compound concentrations: 100 nM and 1000 nM (sheet 'Samples'), CATDS: 4.7773336245273197E-2; n = 1
PKN1 = tested on: PKN1; parameters: species or system human, MV4-11 + K-562 + COLO205 + SK-N-BE2 + OVCAR-8; settings: read-out: apparent Kd; compound concentrations:100 nM and 1000 nM (sheet 'Samples'); n = 1
[3] = compound concentrations:100 nM and 1000 nM (sheet 'Samples')

**Q.** For `CCn1c(-c2nonc2N)nc2c(C#CC(C)(C)O)nc(OC[C@@H](N)c3ccccc3)cc21` [GSK938890A], which potency estimated from few doses (GSK3A; compound concentrations: 100 nM and 1000 nM (sheet 'Samples'), CATDS: 6.6915182583243901E-2) is on record?
**A.** 404 nM

**Q.** What about the potency estimated from few doses (GSK3B; compound concentrations: 100 nM and 1000 nM (sheet 'Samples'), CATDS: 6.5310864553074097E-2) of the same compound?
**A.** 446 nM

**Q.** And the potency estimated from few doses (PAK4; compound concentrations: 100 nM and 1000 nM (sheet 'Samples'), CATDS: 0.107853549418886)?
**A.** 88.3 nM

**Q.** And the potency estimated from few doses (PKN3 [1]; compound concentrations: 100 nM and 1000 nM (sheet 'Samples'), CATDS: 0.20749541918588199)?
**A.** 23.6 nM

**Q.** And the IC50 (PKN3 [2]; read-out: Average, SD, n = 4)?
**A.** 97.8 nM

**Q.** And the IC50 (PKN3 [2]; read-out: Rep 1)?
**A.** 310 nM

**Q.** What about the IC50 (PKN3 [2]; read-out: Rep 2) of the same compound?
**A.** 31.2 nM

**Q.** And the IC50 (PKN3 [2]; read-out: Rep 3)?
**A.** 28.1 nM

**Q.** And the IC50 (PKN3 [2]; read-out: Rep 4)?
**A.** 22.3 nM

**Q.** Which potency estimated from few doses (CSNK2A1;CSNK2A3) does the source give for `O=C1N=C(Nc2ccccc2)S/C1=C\c1ccc2ncccc2c1` [RO4493940-000] here?
**A.** 291 nM

**Q.** What about the potency estimated from few doses (CSNK2A2) of the same compound?
**A.** 203 nM

**Q.** What does the source list for `Cl.ON=C1CCc2cc(-c3nc(C4CCNCC4)[nH]c3-c3ccncc3)ccc21` [SB-614067-R]?
**A.** potency estimated from few doses (PKN3 [1]; [3]): 125 nM; IC50 (PKN3 [2]; read-out: Average, SD, n = 4): 22900 nM; IC50 (PKN3 [2]; read-out: Rep 1): 19100 nM; IC50 (PKN3 [2]; read-out: Rep 2): 20600 nM; IC50 (PKN3 [2]; read-out: Rep 3): 50100 nM; IC50 (PKN3 [2]; read-out: Rep 4): 1840 nM

**Q.** How did the potency estimated from few doses (AAK1) turn out when `COc1cccc(NC(=O)NC2CCN(c3ccnc(Nc4cc(OC)c(OC)c(OC)c4)n3)C2)c1` (stereo not shown) [GSK1379763A] was run?
**A.** 1850 nM

**Q.** For `COc1cccc2c(-c3ccncc3)c(-c3ccc(F)cc3)nn12` [GW468513X], which potency estimated from few doses (GAK) is on record?
**A.** 615 nM

**Q.** And the potency estimated from few doses (PKN3 [1]; compound concentrations: 100 nM and 1000 nM (sheet 'Samples'), CATDS: 5.3563953975551901E-2)?
**A.** 427 nM

**Q.** And the IC50 (PKN3 [2]; read-out: Average, SD, n = 3)?
**A.** 910 nM

**Q.** And the IC50 (PKN3 [2]; read-out: Rep 1)?
**A.** 2100 nM

**Q.** What about the IC50 (PKN3 [2]; read-out: Rep 2) of the same compound?
**A.** 552 nM

**Q.** What about the IC50 (PKN3 [2]; read-out: Rep 4) of the same compound?
**A.** 73.9 nM

**Q.** With `CCn1c(-c2nonc2N)nc2c(C#CC(C)(C)O)nc(OCCNC)cc21.Cl` [GSK949675A] as the compound, how does the potency estimated from few doses (GSK3A; [3]) read?
**A.** 70.4 nM

**Q.** What about the potency estimated from few doses (GSK3B; [3]) of the same compound?
**A.** 91.5 nM

**Q.** What about the potency estimated from few doses (PAK4; [3]) of the same compound?
**A.** 736 nM

**Q.** And the potency estimated from few doses (PKN1)?
**A.** 675 nM

**Q.** What about the potency estimated from few doses (PKN3 [1]; [3]) of the same compound?
**A.** 2.48 nM

**Q.** And the IC50 (PKN3 [2]; read-out: Average, SD, n = 4)?
**A.** 669 nM

**Q.** What about the IC50 (PKN3 [2]; read-out: Rep 1) of the same compound?
**A.** 1950 nM

**Q.** And the IC50 (PKN3 [2]; read-out: Rep 2)?
**A.** 441 nM

**Q.** What about the IC50 (PKN3 [2]; read-out: Rep 3) of the same compound?
**A.** 149 nM

**Q.** And the IC50 (PKN3 [2]; read-out: Rep 4)?
**A.** 136 nM
